Compounds with a hit are over-represented: about 9.5% of the library has one in this group of screens.
Tau fluor counter: counter-screen for tau fibril formation inhibitors. tau K18 P301L Alexa594 fluorescence, heparin fibrillization. Potency, µM (top dose mostly 57.7 µM), without a hit: at the highest dose activity change, negative = decrease. 280,000 compounds, 0.93% hits; further: nearly all actives have a fitted effect of over 55% in size
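Human K18 P301L tau (15 uM unlabeled plus 0.24 uM Alexa 594-labeled, final) in 100 mM sodium acetate pH 7 was mixed with compound and 20 uM heparin and incubated 6 hr at 37 C.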
NPSR antag: neuropeptide S receptor (human) antagonism, cAMP; CHO-NPSR cells, cAMP TR-FRET, antagonist mode; 220,000 compounds, 1% hits; Potency, µM (titrated, usually from 38.3 µM), for the others: at the top dose activity change, negative = inhibition, usual class: inhibitors; further: nearly all actives have a fitted effect of over 50% in size
Tau FP inhib: inhibitors of human tau fibril formation; P10636; Potency, µM (top dose mostly 57.7 µM), for the others: top-dose activity, negative = inhibition, usual class: inhibitors; AID 1468; 280,000 compounds, 0.39% hits; K18 P301L tau heparin fibrillization, Alexa594 FP, 6 h; further: nearly all actives have a fitted effect of over 55% in size
Target sequence (P10636 561-689 P618L limits assumed): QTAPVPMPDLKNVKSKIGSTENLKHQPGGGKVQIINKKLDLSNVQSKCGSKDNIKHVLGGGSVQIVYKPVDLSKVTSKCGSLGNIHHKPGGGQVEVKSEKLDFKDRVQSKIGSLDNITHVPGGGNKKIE
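Human K18 P301L fragment (15 uM unlabeled plus 0.24 uM Alexa 594-labeled) in 100 mM sodium acetate pH 7 with compound, aggregation induced by 20 uM heparin for 6 hr at 37 C. ThT (30 uM) added for 1 hr, then Alexa 594 FP read.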
ALDH1A1 block: ALDH1A1 (human) enzyme inhibition. Potency, µM (titrated, usually from 75.3 µM), for inactives: top-dose activity, negative = inhibition, most hits filed as inhibitors. P00352. 220,000 compounds, 7.3% hits. Purified ALDH1A1, NADH fluorescence, propionaldehyde substrate. AID 1030; active means well fitted inhibition curve with a large enough effect, not every such curve was filed as active; inconclusive means small, poorly fitted or top-dose-only effect, or another doubt; inactive means no such curve, though single readings can be large or run the other way;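 further: plate controls were no enzyme wells and a reference inhibitor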
Target sequence (P00352 whole entry, looked up): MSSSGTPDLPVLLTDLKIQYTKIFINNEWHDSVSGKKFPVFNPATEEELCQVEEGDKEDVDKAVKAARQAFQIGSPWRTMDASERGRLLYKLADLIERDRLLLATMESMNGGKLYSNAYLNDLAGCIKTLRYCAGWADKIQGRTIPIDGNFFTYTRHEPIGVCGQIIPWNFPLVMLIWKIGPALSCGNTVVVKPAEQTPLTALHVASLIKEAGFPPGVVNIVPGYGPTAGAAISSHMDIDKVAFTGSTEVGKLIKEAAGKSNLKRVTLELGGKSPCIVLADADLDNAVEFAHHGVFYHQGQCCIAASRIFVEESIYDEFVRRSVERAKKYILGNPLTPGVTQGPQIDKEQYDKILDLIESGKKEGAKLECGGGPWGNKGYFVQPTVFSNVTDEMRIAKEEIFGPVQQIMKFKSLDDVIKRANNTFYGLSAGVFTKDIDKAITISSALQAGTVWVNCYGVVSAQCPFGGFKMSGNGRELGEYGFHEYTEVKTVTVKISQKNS
Tau ThT inhib: inhibitors of human tau fibril formation, thioflavin T binding; P10636; recombinant tau K18 P301L, heparin-induced fibrillization, ThT fluorescence; Potency, µM (titrated, usually from 57.4 µM), for the others: at the top dose activity, negative = inhibition, usual class: inhibitors; 270,000 compounds, 2.1% hits; further: nearly all actives have a fitted effect of over 55% in size
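ThT emission at 510 nm, taken 1 hr after adding 30 uM dye, quantifies aggregates formed when 20 uM heparin acts on human tau K18 P301L for 6 hr at 37 C.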
HPGD block: HPGD (human) dehydrogenase inhibition. 150,000 compounds, 4.3% hits. P15428. purified HPGD, NADH fluorescence kinetic, PGE2 substrate. Potency, µM, inactives show at the highest dose activity change, negative = inhibition, most hits filed as inhibitors; active means well fitted inhibition curve with a large enough effect, not every such curve was filed as active; inconclusive means small, poorly fitted or top-dose-only effect, or another doubt; inactive means no such curve, though single readings can be large or run the other way
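NADH formation kinetics: reaction with 30 uM PGE2 and 1 mM NAD+ (final), 20 nM enzyme, Tris-HCl pH 8 with Tween 20, after 15 min compound preincubation at room temperature. Fluorescence change, last versus first of five reads.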
Starred values were filed as active, the others as inactive; ! = not active in a repeat; [ ] = another dose, or the depositor's remark. Unless noted, the call rests on the fitted dose curve; in most records, active means well fitted curve in the direction sought with a large enough effect; inconclusive means small, poorly fitted or top-dose-only effect, or another doubt; inactive means no such curve, though single readings can be large; an effect the other way counts as inactive or inconclusive. Unless noted, on the % scale 0 is the no-effect control and ±100 the full control effect; potency means the concentration at half of the fitted maximal effect.

Results for CCN(CC)C(=O)c1ccc(NC(=O)c2cccc(F)c2)cc1 ?
Tau fluor counter: -9%; NPSR antag: -3%[46.1 µM]; Tau FP inhib: 0%; ALDH1A1 block: 1%; Tau ThT inhib: -8%; HPGD block: 14µM*

Results for COc1ccc2c(c1)C13CCCCC1C(C2)N(C)CC3 (centres undefined) ?
Tau fluor counter: 5%; NPSR antag: -12%[46.1 µM]; Tau FP inhib: 8%; ALDH1A1 block: -3%; Tau ThT inhib: 1%; HPGD block: -21%

What do the screens show for `C/C=C1\C[N@@+]2(C)CC[C@@]34C(=C(C=O)[C@H]1C[C@H]32)Nc1ccccc14`?
ALDH1A1 block: inconclusive; HPGD block: 16µM*

How did Oc1ccc(Cl)cc1Cc1cc(Cl)ccc1O do in these assays?
Tau fluor counter: 11µM*[quencher]; NPSR antag: -12%; Tau FP inhib: inconclusive; ALDH1A1 block: 12%; Tau ThT inhib: inconclusive; HPGD block: 14µM*!

Results for COc1cc(/C=C2/C(=O)NC(=O)N(c3ccccc3)C2=O)ccc1O ?
Tau fluor counter: -2%; NPSR antag: 0%; Tau FP inhib: -12%; ALDH1A1 block: inconclusive; Tau ThT inhib: inconclusive; HPGD block: inconclusive

What do the screens show for `c1cc2cc(c1)C[n+]1ccc(c3ccccc31)NCc1ccc(cc1)CNc1cc[n+](c3ccccc13)C2`?
Tau fluor counter: -18%; Tau FP inhib: inconclusive; ALDH1A1 block: inconclusive; Tau ThT inhib: inconclusive; HPGD block: -21%

How did CCCN1CCO[C@@H]2c3cc(O)ccc3OC[C@@H]21 do in these assays?
Tau fluor counter: -2%; Tau FP inhib: 9%; ALDH1A1 block: inconclusive; Tau ThT inhib: -8%; HPGD block: inconclusive

How did Cc1c(C(=O)c2ccccc2)c2ccccc2n1C do in these assays?
Tau fluor counter: -11%; NPSR antag: 11%; Tau FP inhib: -6%; Tau ThT inhib: 3%

How did O=c1[nH]c(SCc2ccccc2Cl)nc2c1CCCC2 do in these assays?
Tau fluor counter: 10%; NPSR antag: 29%[46.1 µM]; Tau FP inhib: 0%; ALDH1A1 block: -13%; Tau ThT inhib: -1%; HPGD block: 2µM*

What do the screens show for `O=c1[nH]c(=O)n(CCC2=CCCCC2)c(O)c1C=NCc1cccnc1`?
Tau fluor counter: 5%; NPSR antag: 0%[46.1 µM]; Tau FP inhib: 2%; ALDH1A1 block: 25µM*; Tau ThT inhib: -7%; HPGD block: -14%

Results for COC[C@]12CN(C=O)C3C4C(OC)C1[C@@]3(C1CC3(O)C(OC)C(O)C4(OC(C)=O)C1C3OC(=O)c1ccccc1)[C@@H](OC)CC2O (some centres undefined) ?
Tau fluor counter: -8%; Tau FP inhib: -11%; ALDH1A1 block: -3%; Tau ThT inhib: -4%; HPGD block: -13%

What do the screens show for `CCC(C)N1C(=O)NC(=O)C2(Cc3c(ccc4ccccc34)N(C)C2)C1=O` (centres undefined)?
Tau fluor counter: inconclusive; NPSR antag: -27%[46.1 µM]; Tau FP inhib: inconclusive; ALDH1A1 block: -2%; Tau ThT inhib: 16µM*; HPGD block: -5%

What do the screens show for `CN(C)c1ccc(N(C)C)cc1`?
ALDH1A1 block: inconclusive; HPGD block: -27%

Results for CCOC(=O)C(O)(c1ccc(NC(=S)NC(=O)c2ccc(Cl)cc2Cl)c(C)c1)C(F)(F)F (centres undefined) ?
Tau fluor counter: -24%; NPSR antag: -26%; Tau FP inhib: 1%; ALDH1A1 block: 18µM*; Tau ThT inhib: inconclusive; HPGD block: -23%

Results for Cc1ccc(N2C(=O)NC(=O)/C(=C/c3cnc(-c4ccccc4)nc3)C2=O)cc1C ?
Tau fluor counter: -23%; NPSR antag: -47%; Tau FP inhib: inconclusive; ALDH1A1 block: inconclusive; Tau ThT inhib: 16µM*; HPGD block: 20µM*

Results for O=C1NC(=S)NC(=O)C1=Cc1cccn1-c1ccc(O)cc1 ?
Tau fluor counter: inconclusive; NPSR antag: inconclusive; Tau FP inhib: -7%; ALDH1A1 block: 20µM*; Tau ThT inhib: 25µM*

What do the screens show for `CCCCn1c(NC(=O)c2ccco2)c(C(=O)OCC)c2nc3ccccc3nc21`?
Tau fluor counter: -26%; NPSR antag: -27%[46.1 µM]; Tau FP inhib: 16µM*; ALDH1A1 block: inconclusive; Tau ThT inhib: 13µM*; HPGD block: inconclusive

How did O=C(N/N=C/c1c(O)n(Cc2ccccc2)c(=O)[nH]c1=O)c1ccccc1O do in these assays?
Tau fluor counter: -5%; NPSR antag: -17%[46.1 µM]; Tau FP inhib: inconclusive; ALDH1A1 block: inconclusive; Tau ThT inhib: 8%; HPGD block: inconclusive

What do the screens show for `CCCCN1C(=O)NC(=O)C2(Cc3cc(C)ccc3N(C)C2)C1=O` (centres undefined)?
Tau fluor counter: -13%; NPSR antag: -20%[46.1 µM]; Tau FP inhib: inconclusive; ALDH1A1 block: 10µM*; Tau ThT inhib: inconclusive; HPGD block: -10%

Results for Nc1ccc2c3c(cccc13)CC2 ?
Tau fluor counter: inconclusive; NPSR antag: 2%[46.1 µM]; Tau FP inhib: -9%; ALDH1A1 block: inconclusive; Tau ThT inhib: inconclusive; HPGD block: inconclusive

How did O=C(O)C(Cl)(Cl)Br do in these assays?
ALDH1A1 block: -12%; HPGD block: -7%

How did COCCCn1c(N)c(C(=O)NCCC(C)C)c2nc3ccccc3nc21 do in these assays?
Tau fluor counter: inconclusive; NPSR antag: 10µM*; Tau FP inhib: 0%; ALDH1A1 block: inconclusive; Tau ThT inhib: inconclusive; HPGD block: inconclusive

Results for COc1ccc(N2C(=O)CC(N3CCC(n4c(=O)[nH]c5ccccc54)CC3)C2=O)cc1 (centres undefined) ?
Tau fluor counter: -7%; NPSR antag: -13%[46.1 µM]; Tau FP inhib: 1%; ALDH1A1 block: inconclusive; Tau ThT inhib: -10%; HPGD block: -12%

What do the screens show for `ClCC[N+]12CC[N+](CCCl)(CC1)C2` (tested in a mixture with another compound)?
ALDH1A1 block: inconclusive; HPGD block: 1%

Results for COc1ccc(CN2C(=O)NC(=O)/C(=C\c3ccco3)C2=O)cc1 ?
Tau fluor counter: -16%; NPSR antag: -50%; Tau FP inhib: inconclusive; ALDH1A1 block: inconclusive; Tau ThT inhib: inconclusive

How did CC(=O)c1ccc(OC(NC(=O)c2ccco2)C(Cl)(Cl)Cl)cc1 (centres undefined) do in these assays?
Tau fluor counter: -5%; NPSR antag: 3%[46.1 µM]; Tau FP inhib: 2%; ALDH1A1 block: inconclusive; Tau ThT inhib: -6%; HPGD block: 25µM*

How did O=C(CNC(=O)c1ccccc1)Nc1ccc(Br)cc1C(=O)c1ccccc1 do in these assays?
Tau fluor counter: -26%; NPSR antag: inconclusive; Tau FP inhib: -4%; ALDH1A1 block: -5%; Tau ThT inhib: -13%; HPGD block: -14%

Results for COc1cc(C(C#N)N2CCOCC2)ccc1O (centres undefined) ?
Tau fluor counter: 5%; NPSR antag: -10%[46.1 µM]; Tau FP inhib: 4%; ALDH1A1 block: 14µM*; Tau ThT inhib: 0%

Results for CC(=NCc1cccnc1)c1c(O)n(Cc2ccccc2)c(=O)[nH]c1=O ?
Tau fluor counter: -5%; NPSR antag: -17%[46.1 µM]; Tau FP inhib: -2%; ALDH1A1 block: inconclusive; Tau ThT inhib: -11%; HPGD block: 28µM*

Compound activity: PubChem BioAssay, National Center for Advancing Translational Sciences (NCATS)
